Screening results (PubChem BioAssay)
An excerpt weighted towards active compounds, which were near 2.3% of everything screened.
ANO1 activ – activates or potentiates the mouse TMEM16A chloride channel; B-score at 10 µM; Q8BHY3; 340,000 tested, 0.3% active; AID 623877; HEK293 TMEM16A/YFP-H148Q/I152L, iodide quench fluorescence; hits give low values;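 active = fluorescence-ratio B-score plate-corrected deviation score at least 3 library SD below zero, with starting fluorescence score within 5 deviations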;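 note: channel opened by trigger with iodide after compound preincubation; score built on the fluorescence ratio of max minus min over baseline; more negative score means more quench and so TMEM16A activation or potentiation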
Target sequence (Q8BHY3 whole entry, looked up): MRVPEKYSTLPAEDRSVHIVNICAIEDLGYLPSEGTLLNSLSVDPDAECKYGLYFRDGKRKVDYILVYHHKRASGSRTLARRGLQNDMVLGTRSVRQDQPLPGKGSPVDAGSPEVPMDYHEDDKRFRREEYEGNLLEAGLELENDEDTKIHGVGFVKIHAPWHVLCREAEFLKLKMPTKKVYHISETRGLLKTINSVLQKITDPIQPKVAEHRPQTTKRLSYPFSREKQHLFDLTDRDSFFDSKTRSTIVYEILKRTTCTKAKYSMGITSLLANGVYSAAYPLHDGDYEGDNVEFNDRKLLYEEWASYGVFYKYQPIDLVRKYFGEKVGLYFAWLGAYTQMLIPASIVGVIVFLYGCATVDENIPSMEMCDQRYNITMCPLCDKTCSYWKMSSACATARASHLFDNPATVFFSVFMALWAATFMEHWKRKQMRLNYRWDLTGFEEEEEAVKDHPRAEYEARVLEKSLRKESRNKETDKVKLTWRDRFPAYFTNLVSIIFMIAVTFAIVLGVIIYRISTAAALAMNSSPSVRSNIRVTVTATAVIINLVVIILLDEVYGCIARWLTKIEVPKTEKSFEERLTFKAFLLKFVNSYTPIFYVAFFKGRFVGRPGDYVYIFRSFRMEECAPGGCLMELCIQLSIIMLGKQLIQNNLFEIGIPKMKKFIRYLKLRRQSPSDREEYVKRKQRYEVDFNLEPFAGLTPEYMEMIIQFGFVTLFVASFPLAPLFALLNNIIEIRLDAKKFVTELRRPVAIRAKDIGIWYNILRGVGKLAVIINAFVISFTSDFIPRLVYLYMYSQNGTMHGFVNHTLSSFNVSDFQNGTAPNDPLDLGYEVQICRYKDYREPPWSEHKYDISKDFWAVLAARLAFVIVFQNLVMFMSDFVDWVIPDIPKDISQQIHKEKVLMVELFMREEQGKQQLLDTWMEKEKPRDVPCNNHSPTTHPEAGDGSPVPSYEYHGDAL
TMEM16A inh – blocks the mouse calcium-activated chloride channel TMEM16A; Q8BHY3; HEK293 TMEM16A/YFP iodide influx fluorescence, ionomycin; normalized B-score (activity score, 25-100; higher = stronger inhibition) at 10 µM; 310,000 tested, 1.2% active;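 active = ratio plate-corrected score three or more library SD toward inhibition, starting fluorescence score within five deviations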;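 note: score derived from kinetic fluorescence span divided by baseline fluorescence per well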
CHT PAM – human CHT allosteric activation; CHT-expressing cells, membrane potential dye, choline EC20; hits give high values; LV-AA mutant CHT in HEK293 cells; 310,000 tested, 0.49% active; AID 488977; Q9GZV3; B-score at 10 µM;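 active = initial fluorescence not abnormally high and integrated response B-score, plate-corrected, over 3 SD above library mean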
CHT inh – inhibitors of human choline transporter CHT | Q9GZV3 | CHT-expressing cells, membrane potential dye, choline response; hits give low values | B-score at 10 µM | 310,000 tested, 0.86% active;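 active = B-score over 3 SD under the library average, and starting fluorescence ratio not unusually high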;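 note: choline stimulus applied at its EC90 after an EC20 pre-addition; B-score computed on integrated fluorescence ratio after choline addition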
CHT inh conf – human CHT inhibition, confirmatory screen | shares compounds with CHT inh | CHT-expressing cells, choline membrane potential dye; LV-to-AA substituted CHT, HEK293 cells | 2,400 tested, 70% active | CHT activity remaining % of control (hits give low values), % at 10 µM;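 active = choline transporter activity left, mean of duplicates at 10 µM, below buffer-only control mean minus 3 SD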;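 note: depolarization triggered by choline at its EC90 following an EC20 pre-addition; 0% = hemicholinium-3 full block and 100% = buffer-only control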
HEK293 CHT ctr – activity in parental HEK293 cells lacking CHT; shares compounds with CHT inh; membrane potential dye, choline response; active = decrease or increase beyond buffer ±3SD; membrane potential ratio readout (active if shifted either direction beyond buffer ±3SD; no single direction) at 10 µM; 2,400 tested, 4% active; AID 493222;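 note: parental cells lack the transporter so any hit is non-specific; ratio is peak minus trough fluorescence over baseline after EC90 choline challenge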
* hit, by the source's call; i = inactive; x = no result given.

SMILES	ANO1 activ	TMEM16A inh	CHT PAM	CHT inh	CHT inh conf	HEK293 CHT ctr
CCC(=O)Nc1cc(SCCO)cc([N+](=O)[O-])c1	i	100*	i	i	x	x
Cc1ccc(S(=O)(=O)N2CCC(C(=O)N/N=C/c3cccn3C)CC2)cc1	i	x	x	x	x	x
CC(C)(C)n1nnnc1C(c1ccc2ncccc2c1)N1CCC(O)CC1 (configuration not stated)	i	i	i	-5.3*	i	i
COC(=O)c1ccc(Cn2c(CN3CCOCC3)nc3ccccc3c2=O)o1	i	i	i	-5.2*	i	i
Cc1cc(=O)n2c3ccccc3n(CC(O)CN3CCC(C)CC3)c2c1C#N (configuration not stated)	i	x	x	x	x	x
COc1ccccc1C(=O)Nc1ccc(C(=O)O)cc1	i	i	i	i	x	x
Cc1[nH]n(-c2ccccc2)c(=O)c1C(c1cccc([N+](=O)[O-])c1O)c1c(C)[nH]n(-c2ccccc2)c1=O	i	i	i	-7.2*	-6.2%*	i
COc1ccc(NC(=O)C(c2ccccc2)c2ccccc2)c(OC)c1	i	i	i	i	x	x
CC(=O)c1sc(NC(=O)C2CCN(C(=O)c3ccc(F)cc3)CC2)nc1-c1ccccc1	i	i	i	i	x	x
COC(=O)C(C)Sc1nc2c(c(=O)[nH]c(=O)n2C)n1CCCc1ccccc1 (configuration not stated)	i	i	i	-9.3*	21%*	i
CN(C)C(=O)N1CCN(S(=O)(=O)c2ccc3ccccc3c2)CC1	i	i	i	-6.7*	5.6%*	i
CCn1c(=O)cc(OCC(=O)NC(C)c2ccc3c(c2)OCCO3)c2ccccc21 (configuration not stated)	i	i	i	-9.5*	18%*	i
O=C(NNS(=O)(=O)c1ccc([N+](=O)[O-])cc1)c1ccc2ccccc2c1O	i	i	i	-5*	42%*	i
Cc1ccc(C(C)C)c(OCC(=O)NNC(=O)Nc2ccccc2)c1	i	i	i	i	x	x
CN1CCN(C(=O)CCN2C(=O)/C(=C/c3cccc(Br)c3)SC2=S)CC1	i	i	i	-5.2*	70%*	i
COCCn1c(C)cc(C(=O)COC(=O)C2CC(=O)N(CCc3ccc(OC)c(OC)c3)C2)c1C (configuration not stated)	i	i	i	i	x	x
COCCNC(=O)c1cc(-c2ccccc2OC)on1	i	i	i	-7.4*	i	i
CC1CCN(CC(O)COc2ccc(OCC(O)CN3CCC(C)CC3)cc2)CC1 (configuration not stated)	i	i	i	-10*	5.8%*	i
O=C(NC(=S)Nc1cc([N+](=O)[O-])ccc1O)c1ccc2c(c1)OCO2	i	i	i	i	x	x
COc1ccccc1C(=O)NC(=O)COC(=O)c1cccc(OC(F)F)c1	i	i	i	i	x	x
CCNC(=O)[C@H]1O[C@@H](n2cnc3c(N)nc(NCCc4ccc(CCC(=O)O)cc4)nc32)[C@H](O)[C@@H]1O	i	i	i	-5.3*	46%*	i
CC(C)(C)c1ccc(OCCC(=O)OCC(=O)N2c3ccccc3NC(=O)C2(C)C)cc1	i	i	i	i	x	x
Cc1ccc(S(=O)(=O)NC(=O)COc2cc(C)ccc2C(C)C)cc1	i	i	i	-5.9*	50%*	i
CC(=O)Nc1ccc(NC(=O)c2ccc(COc3ccc(C)cc3)o2)cc1	i	i	i	i	x	x
O=C(CSc1nnc(-c2ccco2)c(-c2ccco2)n1)Nc1ccccc1	i	i	i	i	x	x
SMILES	ANO1 activ	TMEM16A inh	CHT PAM	CHT inh	CHT inh conf	HEK293 CHT ctr
CNC(=O)c1ccc(CN(C)CC(=O)Nc2ccccc2C(=O)NC2CC2)cc1	i	x	x	x	x	x
COc1ccccc1CNC(=O)C1Cc2cc(S(=O)(=O)N3CCCCC3)ccc2N1C(C)=O (configuration not stated)	i	i	i	i	x	x
CC(=O)N1CCC(=NNC(=O)c2cc3ccccc3cc2O)CC1	i	i	i	i	x	x
Cc1ccccc1-n1c(=O)c2ccccc2n2nnnc12	i	i	i	i	x	x
CCCCOc1ccc(C(=O)NCC(=O)OC2CCOC2=O)cc1 (configuration not stated)	x	i	i	-5*	i	i
O=C(Nc1nccs1)C1CCN(S(=O)(=O)c2c(Cl)cccc2Cl)CC1	i	i	i	-5.9*	i	i
O=C(CCCN1C(=O)/C(=C/c2ccccc2)SC1=S)N1CCOCC1	i	i	i	-5.6*	i	i
COc1ccc(NC(=O)CN(C)C(=O)c2cccc(S(=O)(=O)Nc3ccc(F)cc3)c2)cc1	i	x	x	x	x	x
COc1ccccc1C(=O)COC(=O)C(CCSC)NC(=O)COc1ccccc1 (configuration not stated)	i	i	i	i	x	x
Cc1ccc(C(=O)O/N=C(\N)c2cccc([N+](=O)[O-])c2)cc1	i	i	i	i	x	x
Cc1ccc(CSc2nnc(C)c(=O)[nH]2)cc1	i	i	i	-7.9*	i	i
COC(=O)c1ccc(CO/N=C/c2ccc(OC)cc2OC)cc1	i	i	i	i	x	x
O=C(COc1ccccc1/C=C1\SC(=O)NC1=O)Nc1ccc(F)cc1	i	i	i	-6.9*	i	i
O=C(COC(=O)c1ccco1)NC(c1ccccc1)c1ccccc1	i	i	i	-14*	i	i
CCC(CC)NC(=O)CN1CCN(S(=O)(=O)c2cccs2)CC1	i	x	x	x	x	x
CC(C)CC(c1nnnn1C(C)C)N1CCN(C(=O)c2ccco2)CC1 (configuration not stated)	i	i	i	i	x	x
CC(Sc1n[nH]c(N)n1)C(=O)Nc1cccc2ccccc12 (configuration not stated)	i	x	x	x	x	x
Cc1ccccc1OCC(=O)OCC(=O)NCc1ccccc1Cl	i	x	x	x	x	x
CCC(NC(=O)CCc1nnc(-c2cc(C)on2)o1)C12CC3CC(CC(C3)C1)C2 (configuration not stated)	i	i	i	-7.9*	44%*	i
Cn1cc([N+](=O)[O-])c(C(=O)N/N=C/c2cc3c(cc2Br)OCO3)n1	i	i	i	-9.1*	i	i
COc1ccc(-c2csc(Cc3nnc4n3CCCCC4)n2)cc1	i	i	i	-5*	42%*	i
CCn1c(COc2ccccc2)nc2ccccc21	i	i	i	i	x	x
CCOC(=O)c1oc2nc(C(C)C)c3c(c2c1N)CCC3	i	i	i	-5.2*	40%*	i
